Measurements published in PubChem BioAssay (NCI).
The panel holds about 83,000 compounds, 20% with a hit somewhere; the sample as a whole holds those more often.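 Testing used 96-well plates and a 48-hour single-concentration exposure. Example: -40 means 40% of the starting cells died.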 Values without a mark were called inactive. The source made the active and inactive calls. The calls were made as follows: active = growth percent below 10; inactive = the rest.

Key:
Experiment in all cases: NCI-60 one-dose screen, 48 h (100 = growth as untreated, 0 = no growth, -100 = all killed)
Conditions in all cases: 10 µM unless noted
DU-145 prostate = system: DU-145 prostate
K-562 leukemia = system: K-562 leukemia
MALME-3M melanoma = system: MALME-3M melanoma
MDA-MB-231 breast = system: MDA-MB-231 breast
RXF 393 renal = system: RXF 393 renal
SF-268 CNS = system: SF-268 CNS
SF-295 CNS = system: SF-295 CNS
SF-539 CNS = system: SF-539 CNS
UACC-257 melanoma = system: UACC-257 melanoma
M14 melanoma = system: M14 melanoma
HCT-15 colon = system: HCT-15 colon
HT29 colon = system: HT29 colon
SNB-75 CNS = system: SNB-75 CNS
SNB-19 CNS = system: SNB-19 CNS
U251 CNS = system: U251 CNS
PC-3 prostate = system: PC-3 prostate
SK-MEL-5 melanoma = system: SK-MEL-5 melanoma
UACC-62 melanoma = system: UACC-62 melanoma
LOX IMVI melanoma = system: LOX IMVI melanoma
SK-MEL-28 melanoma = system: SK-MEL-28 melanoma

| SMILES | growth (DU-145 prostate) [%] | growth (K-562 leukemia) | growth (MALME-3M melanoma) | growth (MDA-MB-231 breast) | growth (RXF 393 renal) | growth (SF-268 CNS) [%] | growth (SF-295 CNS) [%] | growth (SF-539 CNS) | growth (UACC-257 melanoma) [%] | growth (M14 melanoma) | growth (HCT-15 colon) | growth (HT29 colon) | growth (SNB-75 CNS) [%] | growth (SNB-19 CNS) [%] | growth (U251 CNS) | growth (PC-3 prostate) [%] | growth (SK-MEL-5 melanoma) | growth (UACC-62 melanoma) [%] | growth (LOX IMVI melanoma) | growth (SK-MEL-28 melanoma) [%] |
| --- | --- | --- | --- | --- | --- | --- | --- | --- | --- | --- | --- | --- | --- | --- | --- | --- | --- | --- | --- | --- |
| Cc1cccc(CN(Nc2ccccc2)c2ccccc2)n1 | 107 | 87.5% | 89.8% | 118% | 96.3% | 101 | 118 | 96.6% | 98.7 | 105% | 92.1% | 96.3% | 93.1 | 106 | 91.4% | 85.7 | 97.9% | 96.3 | 98.5% | 98.7 |
| CC(C)=CC(=O)C1C(=O)c2ccccc2C1=O | 104 | 74.5% | 83.6% | 107% | 104% | 101 | 98.3 | 104% | 107 | 94% | 95% | 111% | 90 | 94.7 | 95.1% | 100 | 99.2% | 94.3 | 96.8% | – |
| O=C(O)COc1ccc(F)cc1 | 109 | 97.1% | 107% | 100% | 107% | 93.6 | 102 | 96.9% | 102 | 109% | 104% | 93.8% | 99.8 | 99.8 | 102% | 96.2 | 102% | 102 | 99% | – |
| Cc1ccc(S(=O)(=O)c2nc(-c3ccccc3)oc2S(C)=O)cc1 (stereo not drawn) | 47.3 | -31.1% (active) | -76.8% (active) | 4.23% (active) | -33.4% (active) | 55.9 | 84.3 | -22% (active) | 46.5 | -80.6% (active) | -53.1% (active) | -31.8% (active) | 66.7 | 68.9 | 45.1% | 22.3 | 44.4% | 50.6 | -87.7% (active) | – |
| O=[N+]([O-])c1ccc(Oc2cccc3c(Oc4ccc([N+](=O)[O-])cc4[N+](=O)[O-])cccc23)c([N+](=O)[O-])c1 | 107 | 95.1% | 105% | 63.7% | 96.4% | 85 | 99.9 | 96.3% | 91.6 | 93.3% | 100% | 97% | 81.6 | 84.7 | 87% | 79.7 | 86.7% | 76.5 | 78.4% | – |
| CN1CCN(Cc2ccc(NC(=O)c3cncc(C#Cc4cnc(N)c5ncccc45)c3)cc2Cl)CC1 | 77.1 | -28.9% (active) | 54.2% | 16.2% | 21.8% | 98.7 | 101 | 83.1% | 89.7 | 84.4% | 63.8% | 52.4% | 105 | 106 | -64.6% (active) | 91.6 | 78.4% | 98.5 | 86.5% | – |
| C[C@@H]1N=C(c2ccc(Cl)cc2Cl)Nc2nc3ccccn3c2C1=O | 64.8 | 23.6% | 43.7% | 64.6% | 80.2% | 58.9 | 14.5 | 53% | 52.4 | 31.1% | 35.1% | 7.68% (active) | 58.7 | 60.8 | 41.4% | 39.1 | 39.6% | 40.5 | 51.3% | – |
| O=C(Nc1ncc(Cc2ccc(Cl)cc2)s1)c1ccc2c(c1)OCCO2 | 16.6 | 8.41% (active) | 57.8% | 10.9% | 3.74% (active) | 42.9 | 11.7 | -4.99% (active) | 44.1 | 17.3% | 8.98% (active) | 7.68% (active) | 23 | 43.4 | 17.6% | 30.3 | -21.3% (active) | 45.8 | 31.3% | – |
